Assay [1] in a line: Primary fluorescence-based thiol-reactive (MSTI) qHTS assay for identification of artifact compounds. (AID 1845221).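 For activity change, negative = thiol reactive: series mostly up to about 54 µM; thiol-reactive compounds lower the probe fluorescence signal.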 Note: nearly all actives have a fitted effect of over 65% in size. Note: potency is the fitted concentration of half-maximal effect. Summed up: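 qHTS titration of compound; 4 uM MSTI, PBS pH 7.4, 2% DMSO; 1 h RT, dark; fluorescence 525/598 nm; normalized to Acetyl-MSTI and MSTI; 4-parameter Hill fit.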
Background: Quantitative high-throughput screening tests each substance at several concentrations.

The test system of assay [2] is Nanoluciferase (engineered Oplophorus gracilirostris luciferase). The experiment in a line: Primary Nanoluciferase (NLuc) qHTS assay for identification of artifact compounds. (AID 1845222).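 Note: series mostly up to about 54 µM; 0% = DMSO and -100% = no enzyme.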 The procedure, abridged:
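Compounds are pinned into diluted (1:55) conditioned medium of NLuc-expressing S16 cells and held 15 min at room temperature protected from light. Nano-Glo substrate follows, and luminescence is read 5 min later.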

From PubChem BioAssay (NCATS) come the findings set out here.

Unmarked numbers belong to inactive results. Results filed as inconclusive are left out. Calls of active or inactive are those of the source. Calls come from the whole dose curve; as a rule, active = well fitted curve in the direction sought with a large enough effect; inconclusive = small, poorly fitted or top-dose-only effect, or another doubt; inactive = no such curve, though single readings can be large; an effect the other way counts as inactive or inconclusive.

For the compound `Cc1c(-c2ccnn2C)cc(C(=O)NCc2ccc(S(C)(=O)=O)cn2)c(=O)n1-c1cccc(C(F)(F)F)c1`, the Potency result in assay [1] and in assay [2] was “inactive” each time.

`N#CC1C(=O)Nc2scc(-c3ccc(-c4ccccc4O)cc3)c2C1=O` (stereo not given): in assay [1], the Potency result was “inactive”.

On to `C/C=C/C=C/C=C/C(=O)O[C@@H]1[C@@H](OC)C2=C(C(=O)N(C(C)C(=O)O)C2)[C@@]2(C)CCCC(C)(C)[C@H]12` (stereo not given in full), for which the Potency entry in assay [1] and in assay [2] was “inactive” throughout.

Turning to `CCC(C)/C=C(C)/C=C/C1=CC2=C(Cl)C(=O)C(C)(OC(C)=O)C(=O)C2=CN1C1CCCCN(C(CCC(N)=O)C(=O)O)C1=O` (stereo not given), the Potency in assay [1] was 0.446 µM (active).

With `COC(=O)C1(Cc2ccc(O)cc2)OC(=O)C(OC)=C1c1ccc(O)cc1` (stereo not given), the Potency entry in assay [1] and in assay [2] was “inactive” each time.

For `COc1ccc([C@@H]2N[C@H](C(=O)O)Cc3c2[nH]c2ccccc32)cc1CN1CCN(c2ccccc2F)CC1`, in assay [1], the Potency result was “inactive”.

As for `COc1cc([C@H]2OC[C@]3(OC(C)=O)[C@@H](c4ccc(O[C@@H]5O[C@H](CO)[C@@H](O)[C@H](O)[C@H]5O)c(OC)c4)OC[C@H]23)ccc1O`, the Potency entry in assay [1] and in assay [2] was “inactive” in each case.

`CC1=CC[C@]2(C(=O)O[C@@H]3O[C@H](CO[C@@H]4O[C@H](CO)[C@@H](O[C@@H]5O[C@@H](C)[C@H](O)[C@@H](O)[C@H]5O)[C@H](O)[C@H]4O)[C@@H](O)[C@H](O)[C@H]3O)CC[C@]3(C)C(CCC4[C@@]5(C)C[C@@H](O)[C@H](O)[C@@](C)(CO)C5CC[C@]43C)C2C1C` (stereo not given in full): the activity change, negative = thiol reactive in assay [1] was 137% [at 11.5 µM]. Also, in assay [2], the activity, negative = inhibition was 3.97% [at 11.6 µM].

For `CCCC(N[C@@H](C)C(=O)N1[C@H](C(=O)O)C[C@@H]2CCCC[C@@H]21)C(=O)OCC` (stereo not given in full), the Potency entry in assay [1] and in assay [2] was “inactive” each time.

`O=C(O)c1cc(O)c2cccc(O)c2c1O[C@@H]1O[C@H](CO)[C@@H](O)[C@H](O)[C@H]1O`: the Potency in assay [1] is 2.07 µM (active).

Consider `C[C@@H]1O[C@@H](O[C@H]2[C@H](OC(=O)[C@]34CCC(C)(C)C[C@H]3C3=CCC5[C@@]6(C)CC[C@H](O[C@@H]7O[C@H](CO[C@@H]8OC[C@H](O)[C@H](O)[C@H]8O)[C@@H](O)[C@H](O)[C@H]7O)C(C)(C)C6CC[C@@]5(C)[C@]3(C)C[C@H]4O)OC[C@@H](O)[C@@H]2O)[C@H](O)[C@H](O)[C@H]1O[C@@H]1OC[C@H](O)[C@H](O[C@@H]2OC[C@@H](O)[C@H](O)[C@H]2O)[C@H]1O` (stereo not given in full), for which the activity change, negative = thiol reactive in assay [1] was 146% [at 11.5 µM]. The activity, negative = inhibition in assay [2] was -4.62% [at 11.6 µM].

For `CC(=O)O[C@H]1C[C@@H]2[C@]3(CC[C@]4(C)[C@@H](C5(C)CCC(C(C)(C)O)O5)[C@@H](O)C[C@@]24C)C[C@@]32CC[C@H](O[C@@H]3OC[C@@H](O)[C@H](O)[C@H]3O)C(C)(C)[C@H]12` (stereo not given in full), the Potency result in assay [1] was “inactive”.

Regarding `COc1ccc(/C=C/C(=O)O[C@H]2[C@@H]3C=CO[C@@H](O[C@@H]4O[C@H](CO)[C@@H](O)[C@H](O)[C@H]4O)[C@@H]3[C@@]3(CO)O[C@@H]23)cc1O`, the Potency in assay [1] was 11.6 µM (active). Further, the Potency entry in assay [2] is “inactive”.

`C=CCc1ccc(O[C@@H]2O[C@H](CO)[C@@H](O)[C@H](O)[C@H]2O)c(OC)c1`: the Potency in assay [1] is 7.36 µM (active). In assay [2], the Potency entry is “inactive”.

`CC/C=C\C[C@H]1C(=O)C=C[C@@H]1CCCCCCCC(=O)O`: the Potency entry in assay [1] and in assay [2] was “inactive” each time.

Take `COc1ccc2cc(OCC3(C(=O)O)CN(C(=O)c4ccc(F)cc4)C3)ccc2c1`: in assay [1], the Potency result is “inactive”.

Consider `CCS(=O)(=O)N1CCC([C@@H](C)n2c(C)c(C(=O)NCc3c(OC)cc(C)[nH]c3=O)c3ccccc32)CC1`, for which the Potency entry in assay [1] and in assay [2] was “inactive” throughout.

Turning to `CC(=O)O[C@@H]1C[C@]2(C)[C@@]3(CCC4[C@@]5(C)CC[C@H](O[C@@H]6O[C@H](C(=O)O)[C@@H](O)[C@H](O[C@@H]7O[C@H](CO)[C@H](O)[C@H](O)[C@H]7O[C@@H]7O[C@@H](C)[C@H](O)[C@@H](O)[C@H]7O[C@@H]7OC[C@](O)(CO)[C@H]7O)[C@H]6O[C@@H]6O[C@H](CO)[C@H](O)[C@H](O)[C@H]6O)C(C)(C)C5CC[C@]42C)O[C@@H](O)[C@]12C3CC(C)(C)[C@@H](OC(=O)/C=C/c1ccc(O)c(O)c1)[C@@H]2OC(=O)/C=C/c1ccccc1` (stereo not given in full), the activity change, negative = thiol reactive in assay [1] was 97% [at 11.5 µM]. For the same compound, in assay [2], the activity, negative = inhibition was 1.63% [at 11.6 µM].

With `CC(C)c1ccc(CC(=O)N2CCC[C@@H](c3cccc(OC(C)(C)C(=O)O)c3)C2)cc1`, the Potency entry in assay [1] and in assay [2] was “inactive” each time.

`CC1CCCC2OC2C(=O)c2c(O)cc(O)cc2CC(=O)O1` (stereo not given): the Potency in assay [1] is 8.44 µM (active). Further, the Potency entry in assay [2] was “inactive”.

Take `CC1(C)CC[C@]2(C(=O)O[C@@H]3O[C@H](CO)[C@@H](O)[C@H](O)[C@H]3O)CC[C@]3(C)C(=CCC4[C@@]5(C)C[C@@H](O)[C@H](O)[C@@](C)(CO)C5CC[C@]43C)C2C1` (stereo not given in full): the Potency result in assay [1] and in assay [2] was “inactive” throughout.

With `CC(CCC1(O)OC2CC3C4CCC5CC(O[C@@H]6O[C@H](CO)[C@@H](O)[C@H](O)[C@H]6O[C@@H]6OC[C@@H](O)[C@H](O)[C@H]6O)C(O)CC5(C)C4CCC3(C)C2C1C)CO[C@@H]1O[C@H](CO)[C@@H](O)[C@H](O)[C@H]1O` (stereo not given in full), the activity change, negative = thiol reactive in assay [1] was -13.7% [at 11.5 µM]. Also, the activity, negative = inhibition in assay [2] was 4.39% [at 11.6 µM].

For the compound `NCCCC[C@H](NC(=O)[C@@H]1Cc2ccccc2CN1C(=O)CCC(=O)c1ccccc1)C(=O)NCC(c1ccccc1)c1ccccc1`, the Potency result in assay [1] and in assay [2] was “inactive” throughout.
